Bioassay records: PubChem BioAssay, National Center for Advancing Translational Sciences (NCATS)
Cycloheximide cs = Cycloheximide Counterscreen for Small Molecule Inhibitors of Shiga Toxin. hit rate 12% among 300,000. cell reporter, cycloheximide protein synthesis inhibition counterscreen. max response, %. AID 2314, 2010; in the data active = max response mostly above about 13%, no sharp cut-off; inactive = mostly below about 14%; also: read at 38.3 µM for the half of the compounds with a filed dose; 0% is about no effect
Shiga toxin inh = A qHTS for Small Molecule Inhibitors of Shiga Toxin; Vero cells, Shiga toxin protein synthesis inhibition reporter; inhibition, % at 38.7 µM; hit rate 9.2% among 290,000; in the data active = inhibition mostly above about 28%, no sharp cut-off; inactive = mostly below about 43%; also: 0% is about no effect
FMDV antiviral = High Throughput Screening for Foot and Mouth Disease Virus Antivirals | FMDV antiviral cell-based qHTS | Potency, µM (doses to about 57.9 µM), for the others: at the highest dose activity change, negative = inhibition, hits mostly inhibitors | hit rate 1.2% among 410,000 | AID 1159524, 2015; calls by dose curve; tested in HEK293T cells; also: read-out not given here; potency is read from the fitted curve at half-maximal effect; % is scaled to controls: 0 for no effect and ±100 for the full control effect; nearly all actives have a fitted effect of over 45% in size
MARV entry inh = qHTS for inhibitors of binding or entry into cells for Marburg Virus; Marburg virus pseudotyped entry inhibition, cell reporter; Potency, µM (doses to about 37.8 µM), for inactives: at the highest dose activity change, negative = inhibition, hits mostly inhibitors; hit rate 1.8% among 300,000; calls by dose curve; tested in HEK293 cells; also: potency is read from the fitted curve at half-maximal effect; % is scaled to controls: 0 for no effect and ±100 for the full control effect
Lassa entry inh = qHTS for Inhibitors of binding or entry into cells for Lassa Virus; Lassa virus pseudotype entry inhibition, cell reporter; hit rate 1.2% among 300,000; Potency, µM (highest dose often 37.9 µM), for inactives: at the highest dose activity change, negative = inhibition, usual class: inhibitors; calls by dose curve; tested in HEK293 cells; also: potency is read from the fitted curve at half-maximal effect; % is scaled to controls: 0 for no effect and ±100 for the full control effect; nearly all actives have a fitted effect of over 50% in size
HCV inh = qHTS Assay for Inhibitors of Hepatitis C Virus (HCV) | Huh7.5.1 HCVcc-Cre infection, luciferase reporter, 44 h | hit rate 3.4% among 340,000 | Potency, µM (series often up to 41.8 µM), inactives show at the top dose activity change, negative = inhibition, actives largely listed as inhibitors; active = well fitted inhibition curve with a large enough effect; inconclusive = small, poorly fitted or top-dose-only effect, or another doubt; inactive = no such curve, though single readings can be large or run the other way; also: potency is read from the fitted curve at half-maximal effect; % is scaled to controls: 0 for no effect and ±100 for the full control effect
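Seed cells (1,000/well) for 4 h; treat with compound and infect with HCVcc-Cre, moi about 0.5. Incubate 44 h, then detect luciferase activity.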
* = called active by the depositor; i = inactive; ? = inconclusive; / = no result given; [ ] = another dose, or the depositor's remark. An excerpt weighted towards active compounds, which were near 13% of everything screened.

SMILES | Cycloheximide cs | Shiga toxin inh | FMDV antiviral | MARV entry inh | Lassa entry inh | HCV inh
COc1ccc(CNC(=O)CC(C)S(=O)(=O)c2ccc3c(c2)NC(=O)CO3)cc1 (stereo not given) | -2 | -15 | ? | / | / | -12%
COC(=O)C1=C(c2cc3ccccc3s2)C[C@@H]2CC[C@H]1N2C(=O)N1CCCC1 | / | / | -13% | / | / | ?
COc1ccc2nc(C)cc(N/N=C/c3ccccc3)c2c1 | / | / | -4% | ? | ? | 10µM*
O=C(Nc1cccc(F)c1)c1ccc2c(c1)OCO2 | 59* | 69* | 12% | ? | -3% | -3%
O=C(c1cc2ccccc2oc1=O)N(Cc1cccc(Br)c1)C1CCS(=O)(=O)C1 (stereo not given) | 15* | 31 | 11% | -22%[46.1 µM] | 1%[46.1 µM] | 2%
COc1ccc(N2CC(NC(=O)COc3cccc(C)c3)CC2=O)cc1OC (stereo not given) | / | / | 0% | / | -9%[46.1 µM] | /
Cc1ccc(-c2ccc(CO)o2)cc1N | 25* | 55* | 12% | -13%[46.1 µM] | -25% | ?
C=CCNc1oc(-c2ccc(OCC)cc2)nc1C#N | 15* | 63* | 20% | 11% | ? | ?
CNCCCOc1ccc(Cl)cc1C(C)(C)C | -2 | -8 | -10% | ? | -26%[46.1 µM] | -28%
COc1cc(OC)c2c(c1)OC(=O)CC2c1ccc(C)cc1 (stereo not given) | 14 | i | -18% | / | / | ?
COCCNc1nc2c(c(=O)n(Cc3ccc(OC)cc3)c(=O)n2C)n1C | 3 | -16 | ? | -12% | -1% | 11%
CCSc1nc(-c2ccccc2)cc(=O)[nH]1 | / | / | -10% | / | / | ?
Cc1ccc(N2CN=c3s/c(=C\c4cccnc4)c(=O)n3C2)cc1 | 20* | 28 | 19% | -20%[46.1 µM] | 7% | -12%
O=C(N/N=C/c1ccccc1O)c1ccncc1 | / | / | 21% | / | / | ?
Cn1c(SCc2nc(-c3ccc(Cl)cc3)no2)nnc1-c1ccccc1 | -1 | -7 | -23% | 6% | 19% | 3%
COc1cccc(-n2c(O)c(C=NCc3ccccn3)c3ccccc3c2=O)c1 | -2 | 2 | -5% | -16% | -13% | -20%
Cc1cccc(Cn2cc3c(=O)n(CC(=O)Nc4c(C)cccc4C)nc-3c3cc(F)ccc32)c1 | / | / | -5% | / | -2%[46.1 µM] | /
CCN(C(=O)c1ccc(NC(=O)c2ccco2)cc1)c1ccccc1 | 1 | -11 | 7% | 17% | -1% | 9%
O=C(CSCc1ccc(Cl)cc1)Nc1cc([N+](=O)[O-])ccc1O | 16 | 46* | -10% | ? | ? | 2.2µM*
O=C(O)CCN1C(=O)C2C3c4ccccc4C(c4ccccc43)C2C1=O (stereo not given) | -3 | -15 | -1% | / | / | 15%
COc1ccc(C(=O)N(Cc2sccc2C)C2CCS(=O)(=O)C2)cc1 (stereo not given) | -4 | -16 | -20% | -1% | 2% | 22%
CC(C)(C)c1ccc(OCCC(=O)NC2=NCCS2)cc1 | 12* | 42 | 22% | -2% | ? | -7%
O=C(COc1ccc(Br)cc1CNC1CCCCC1)NCCc1ccccc1 | -4 | 19 | -22% | 11µM* | ? | ?
O=C(O)c1cnn(-c2nc(-c3ccc(F)cc3)cs2)c1C(F)(F)F | 15 | 73* | 31% | ? | -8%[46.1 µM] | 11%
O=C(Nc1ccc2c(c1)OCO2)Nc1ccccc1F | 57* | 109* | 0% | / | / | -18%
SMILES | Cycloheximide cs | Shiga toxin inh | FMDV antiviral | MARV entry inh | Lassa entry inh | HCV inh
O=C(O)C1CC=CCC1C(=O)Nc1ccc(Oc2ccc(Cl)cc2)cc1 (stereo not given) | 1 | 12 | -11% | ? | 5% | 6%
COc1ccc(N(C(=O)c2ccc(Br)o2)C2C=CS(=O)(=O)C2)c(OC)c1 (stereo not given) | -7 | -14 | -6% | / | / | 0%
CC(C)(C)n1cnc2cc(NCc3ccccc3O)ccc21 | 49* | 66* | 29% | ? | 17% | -11%
CC1=C(C(=O)OCC2CCCO2)C(c2ccc(C)o2)C2=C(CC(c3ccc(F)cc3)CC2=O)N1 (stereo not given) | -2 | -8 | 5% | 10µM* | -25% | 8.9µM*
Cc1ccc(-n2ncc(C(=O)NCc3ccc4c(c3)OCO4)c2NC(=O)c2ccco2)cc1C | 3 | 14 | 54% | -1% | -23% | ?
Cc1nn(-c2ccccc2)c(Cl)c1/C=N/NC(=O)C1COc2ccccc2O1 (stereo not given) | 1 | -7 | / | -5% | -1% | -2%
N/C(=N\OC(=O)COc1ccc(Br)cc1)c1ccncc1 | -3 | 19 | 38% | 21% | 0% | 6%
O=C(NNC(=O)c1ccc2ccccc2c1O)c1ccccc1Cl | 19 | 15 | 27% | 11%[46.1 µM] | -9% | -11%
O=C(c1ccc2c(Cl)c3c(nc2c1)CCCC3)N1CCC(N2CCCCC2)CC1 | -4 | -15 | 0% | 4.6µM* | ? | ?
Cc1cccc(C(C)C)c1NC(=O)COC(=O)c1cc2ccccc2oc1=O | / | / | -10% | / | / | 22%
COc1ccc(NS(=O)(=O)c2ccc(C)c(C(=O)N3CCCCCCC3)c2)cc1 | / | / | 19% | 8% | -1% | 11%
CCN(CC)C(=O)c1cc(-c2ccccc2OC)on1 | 37* | 54* | 54% | ? | 0% | 2%
O=C(CSCc1ccccc1)Nc1cccc(F)c1 | 38* | 77* | 84% | 22% | 30% | 1%
Cc1ccc2nc(C3CCCCC3)[nH]c2c1 | 38* | 42* | 41% | / | / | 3%
Cc1cc(C)c(S(=O)(=O)Nc2ccccc2C(=O)OCC(=O)NCc2ccccc2)c(C)c1 | -4 | -7 | 0% | ? | 10µM* | 2%
O=C1CC(C(=O)N2CCCc3ccccc32)CN1c1ccc(F)cc1 (stereo not given) | 25* | 75* | -4% | -4%[46.1 µM] | 0%[46.1 µM] | 0%
O=C(Nc1cnn(C23CC4CC(CC(C4)C2)C3)c1)c1cnn2cccnc12 | 64* | 90* | 39% | -10% | ? | 10%
O=C(Cc1cccs1)Nc1ccccc1NC(=O)Cc1cccs1 | 1 | 21 | 11% | 1% | 8% | 3%
COC(=O)c1ccc(NC(=O)CNC(=O)C2CCCCC2)c(C)c1 | 1 | -6 | 22% | -9% | 0% | 2%
COc1ccc(C(=O)NNC(=O)CSc2nnc(C)n2C)cc1 | 4 | 14 | 12% | 12%[46.1 µM] | 2%[46.1 µM] | -4%
Cc1cc(NC(=O)c2noc3c2CCCCC3)nn1Cc1ccc(Cl)cc1 | 11 | 33 | 16% | -7% | -25% | -8%
CC(=O)N1CCc2cc(S(=O)(=O)CCC(=O)Nc3ccc4c(c3)OCCO4)ccc21 | 12* | 27 | -13% | 6% | -2% | -9%
Cc1cc(N2CCOCC2)nc2ccc(NC(=O)CCC(=O)N3CCCC(C)C3)cc12 (stereo not given) | 54* | 92 | -2% | 22% | 1% | -11%
Cc1nn2c(-c3ccncc3)nnc2c2ccccc12 | 7 | -15 | -8% | 13% | 0% | 14%
